The record followed here is PubChem BioAssay AID493169 (National Center for Advancing Translational Sciences (NCATS), 2011).

Records with an inconclusive call do not appear. A call without a number means that no potency is given here. Activity calls are given as the source filed them. The call rests on the fitted dose curve; in most records, active means well fitted inhibition curve with a large enough effect; inconclusive means small, poorly fitted or top-dose-only effect; inactive means flat fitted curve, though single readings scatter.
Potency means the concentration at half of the fitted maximal effect.

A short description of the assay: CHOP2 Reporter Counterscreen Assay for Inhibitors of Ubiquitin-specific Protease USP2a.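 Further: activated enterokinase alone at 50 pM in a cell-free format rather than USP2a or CHOP2; nearly all actives have a fitted effect of over 55% in size.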 The conditions noted are these: purified enterokinase, fluorogenic substrate, 485/531 nm; series mostly up to 38.3 µM. Summed up:
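Fluorescence (485/531 nm) read 10 min after adding 25nM reporter substrate to 50 pM activated EK preincubated 30 min RT with compound; Tris pH 8.0/CaCl2/CHAPS buffer. Data normalized to buffer-alone inhibition; concentration-response curves fitted.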
With `CCOc1ccc(Cn2c(=O)sc3ccccc32)cc1OC`, the Potency entry was “inactive”. To `Cc1n[nH]c(C)c1S(=O)(=O)N1CCCC(C(=O)Nc2nccs2)C1` (stereo not given) belongs “inactive”. In the case of `CCOC(=O)N1CCN(C(=O)CN(c2ccc(C)c(C)c2)S(=O)(=O)c2ccccc2)CC1`, the Potency result was “inactive”. To `N#Cc1c(-c2cccs2)nc(SCc2ccc(Cl)cc2)[nH]c1=O` belongs “inactive”.

As for `CN=c1scc(-c2ccccc2F)n1/N=C/c1ccc(O)c(O)c1O`, the Potency is 10 µM (active). `O=C(C[n+]1cccc(C(=O)N/N=C/c2ccc(Br)cc2)c1)c1ccccc1`: the Potency entry was “inactive”. To `CC(C)(C)[C@H]1COC(=O)[C@@H](Cc2ccc(F)cc2)C/C=C\C[C@@H](CC(=O)N[C@@H](CO)Cc2ccccc2)C(=O)N1` belongs “inactive”; to `C=CC[C@H](CC(=O)OC(C)(C)C)C(=O)OC[C@@H]1CCCN1C(=O)[C@H](CC=C)CC(=O)N[C@H](CO)Cc1ccccc1`, “inactive”. `O=C(c1ccccc1N(Cc1ccccc1)S(=O)(=O)c1ccccc1)N1CCOCC1`: the Potency entry was “inactive”. Consider `Cc1cc(NC(=O)CN2C(=O)NC3(CCCCC3C)C2=O)no1` (stereo not given), for which the Potency entry is “inactive”. As for `NS(=O)(=O)c1ccc(NC(=O)/C=C/c2cn(-c3ccccc3)nc2-c2cccc(Cl)c2)cc1`, the Potency result is “inactive”. To `CCN(CC(=O)Nc1ccc(NC(C)=O)cc1)C(=O)c1ccc(N2CCC(C)CC2)c([N+](=O)[O-])c1` belongs “inactive”; to `O=C(CCN1C(=O)/C(=C\c2ccco2)SC1=S)Nc1ccc(C(=O)O)c(O)c1`, 10 µM (active).

In the case of `CC(C)n1nc(C(=O)Nc2ccccc2N2CCOCC2)c2ccccc2c1=O`, the Potency result is “inactive”. To `CCC/C(O)=C1\C(=O)CC(C)(C)CC1=Nc1ccc(OC)cc1OC` belongs “inactive”.
